High-throughput results (PubChem BioAssay)
Vif-APOBEC3G blk – blocks the Vif interaction with human APOBEC3G. 0.076% of 410,000 active. Potency, µM (top dose mostly 46.1 µM), inactives show top-dose activity, negative = active, actives largely listed as inhibitors. HeLa A3G-eYFP + Vif (tagged APOBEC3G with the HIV-1 protein that degrades it), YFP fluorescence, overnight; note: potency is the fitted concentration of half-maximal effect; % is set by controls: 0 for no effect and ±100 for the full control effect; nearly all actives have a fitted effect of over 60% in size
Target sequence (Q9HC16 whole entry, looked up): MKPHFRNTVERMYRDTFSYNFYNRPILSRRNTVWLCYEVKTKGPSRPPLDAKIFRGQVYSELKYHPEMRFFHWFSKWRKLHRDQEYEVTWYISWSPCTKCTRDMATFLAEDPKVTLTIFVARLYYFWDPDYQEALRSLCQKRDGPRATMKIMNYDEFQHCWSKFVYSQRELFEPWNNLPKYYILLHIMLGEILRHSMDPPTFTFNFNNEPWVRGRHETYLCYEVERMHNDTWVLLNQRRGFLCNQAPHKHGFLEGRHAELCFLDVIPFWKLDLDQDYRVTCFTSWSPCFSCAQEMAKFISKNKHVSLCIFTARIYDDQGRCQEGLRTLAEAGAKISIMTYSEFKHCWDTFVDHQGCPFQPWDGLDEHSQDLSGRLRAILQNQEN
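HeLa cells stably expressing Vif and C-terminally eYFP-tagged A3G, seeded overnight at 37 deg C, then exposed to compound by pintool overnight at 37 deg C. Rise in yellow fluorescence (Ex 488/Em 500-530, Acumen) marks blocked Vif-driven A3G degradation.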
MCF10A rerep – induces DNA re-replication in MCF 10a normal breast cells. MCF 10A DNA re-replication, Hoechst nuclear intensity, 48 h. Potency, µM (doses to about 46.1 µM), for inactives: at the highest dose activity, positive = re-replication, usual class: activators. 2.9% of 350,000 active; note: potency is the fitted concentration of half-maximal effect; % of control where 0% means no effect; nearly all actives have a fitted effect of over 50% in size
Vif-APOBEC3F blk – inhibitors of Vif-A3F interaction. HeLa A3F-eYFP + Vif (tagged APOBEC3F with the HIV-1 protein that degrades it), YFP fluorescence increase. Potency, µM (series often up to 46.1 µM), for inactives: top-dose activity, negative = active. 0.2% of 390,000 active. AID 602313; note: potency is the fitted concentration of half-maximal effect; % of control where 0% means no effect; nearly all actives have a fitted effect of over 65% in size
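HeLa cells stably expressing Vif plus C-terminally eYFP-tagged A3F were seeded, incubated overnight at 37 deg C, dosed with compound, incubated overnight again at 37 deg C. Yellow fluorescence (Ex 488/Em 500-530) reported blocked Vif-mediated A3F-eYFP degradation.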
SW480 rereplic – induces DNA re-replication in SW480 colon adenocarcinoma cells; 1.8% of 340,000 active; Potency, µM (top dose mostly 46.1 µM), without a hit: at the top dose re-replication activation, usual class: activators; SW480 DNA re-replication, Hoechst DNA content imaging, 48 h; note: potency is the fitted concentration of half-maximal effect; % of control where 0% means no effect; nearly all actives have a fitted effect of over 55% in size
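Hoechst fluorescence of nuclei (405 nm excitation, 500-530 nm emission) measured by plate-scanning imager after 48 hr compound exposure at 37 C; re-replication scored as increased number of nuclei with elevated intensity.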
Giardia kill – Giardia lamblia killing. Giardia lamblia trophozoite viability. activity change, % at 7.66 µM, hits read low. 0.15% of 340,000 active; in the data active = activity change below about -80%; inconclusive = between about -30% and that limit;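 note: parasites exposed to compound for two days anaerobically before the ATP read; % is set by controls: 0 for no effect and ±100 for the full control effect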
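Viability, read as ATP luminescence: trophozoites at 100 cells/well, compound added, 48 hrs anaerobic at 37 deg C, then 15-30 min room-temperature development before reading.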
IL-1B inflam inh – blocks inflammasome-driven IL-1 beta release | THP-1 LPS/ATP IL-1B secretion, AlphaLISA, 16 h; hits give low values | activity change, % at 57.5 µM | 4.7% of 360,000 active | AID 743279; in the data active = activity change below about -50%; inconclusive = mostly about -30% to -49%; note: % is set by controls: 0 for no effect and ±100 for the full control effect
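Secreted IL-1B measured by AlphaLISA bead assay after 16 h compound exposure of THP-1 cells; compounds (final up to 57.5 uM) added 1 h before LPS (250 ng/mL) and ATP (1.25 mM) stimulation; lower signal means less secretion.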
* hit, by the source's call. This is a sample that favours compounds with a hit; in the whole collection about 6.9% have one here. Unless noted, calls come from the whole dose curve; as a rule, active = well fitted curve in the direction sought with a large enough effect; inconclusive = small, poorly fitted or top-dose-only effect, or another doubt; inactive = no such curve, though single readings can be large; an effect the other way counts as inactive or inconclusive.

`c1ccc2cc(OCCCn3ccnc3)ccc2c1` gave Vif-APOBEC3G blk 0%, MCF10A rerep 6%, Vif-APOBEC3F blk 6%, SW480 rereplic 20%, Giardia kill -5 and IL-1B inflam inh inconclusive.
`COc1ccccc1C1C(C(=O)Nc2ccccc2)=C(C)Nc2nc(-c3ccccc3)nn21` (centres undefined) gave Vif-APOBEC3G blk -4% and Vif-APOBEC3F blk 0%.
`Cc1ccc(-c2nnc(SCC(=O)N/N=C/c3ccc(C)s3)n2-c2ccccc2)cc1` gave Vif-APOBEC3G blk -16%, MCF10A rerep 18µM*, Vif-APOBEC3F blk 0%, SW480 rereplic inconclusive, Giardia kill -5 and IL-1B inflam inh -23.
For COc1cc(OC)c(NC(=O)c2cc3ccccc3cc2O)cc1Cl the results were Vif-APOBEC3G blk -2%, MCF10A rerep 21µM*, Vif-APOBEC3F blk 1%, SW480 rereplic 26%, Giardia kill -2 and IL-1B inflam inh -78*.
`Cc1nn(CC(=O)NCc2ccccc2F)c(C)c1[N+](=O)[O-]` gave Vif-APOBEC3G blk 0%, MCF10A rerep -9%, Vif-APOBEC3F blk 1%, SW480 rereplic 3%, Giardia kill 5 and IL-1B inflam inh 2.
CC(=O)Nc1ccc(S(=O)(=O)NC2(C(F)(F)F)C(=O)Nc3c2c(=O)[nH]c(=O)n3-c2cccc(Cl)c2)cc1 (centres undefined) was read as Vif-APOBEC3G blk 5% and Vif-APOBEC3F blk 5%.
C=CCOC(=O)C1=C(C)NC(C)=C(C(=O)OCC=C)C1/C=C/c1ccccc1 was read as Vif-APOBEC3G blk -17%, MCF10A rerep 166%, Vif-APOBEC3F blk -38%, SW480 rereplic inconclusive, Giardia kill -1 and IL-1B inflam inh -69*.
`C#CCOCCOCCOCCNc1nc(N2CCN(C(=O)CCCCCCCCCCNC(=O)Cn3cc(C[C@@H](C)O)nn3)CC2)nc(N2CCN(C(=O)CCCCCCCCCCNC(=O)[C@H](CCCN=C(N)N)n3cc(C[C@@H](C)CC)nn3)CC2)n1` gave Vif-APOBEC3G blk -29%, MCF10A rerep 14%, Vif-APOBEC3F blk 2%, SW480 rereplic 2%, Giardia kill -1 and IL-1B inflam inh -97*.
Screening COc1cc(-c2nc3cc(C)ccn3c2NC2CCCCC2)ccc1-c1ccc(C(C)=O)cc1 returned Vif-APOBEC3G blk -9%, MCF10A rerep inconclusive, Vif-APOBEC3F blk -6%, SW480 rereplic inconclusive, Giardia kill -1 and IL-1B inflam inh inconclusive.
Cc1ccc2nc(NC(=O)CSc3[nH]c(=O)ncc3C)sc2c1 was read as Vif-APOBEC3G blk -1%, Vif-APOBEC3F blk 4% and Giardia kill -24.
For CCOc1ccc2c(c1)-c1c(ssc1=S)C(C)(C)N2C(=O)c1ccco1 the results were Vif-APOBEC3G blk inconclusive, MCF10A rerep 4.1µM*, Vif-APOBEC3F blk 2%, SW480 rereplic 16µM*, Giardia kill 16 and IL-1B inflam inh -12.
`COc1ccccc1N1CCN(C(=O)CN2C(=O)COc3ccc(S(=O)(=O)N4CCCC4)cc32)CC1` gave Vif-APOBEC3G blk 0% and Vif-APOBEC3F blk 4%.
`COc1ccc(C2c3ccc(O)cc3Oc3ncn(Cc4ccccc4)c(=N)c32)cc1OC` (centres undefined) gave Vif-APOBEC3G blk -15%, MCF10A rerep 3%, Vif-APOBEC3F blk inconclusive, SW480 rereplic -1%, Giardia kill 1 and IL-1B inflam inh -73*.
Screening O=C(C[N+]1(CCO)CCOCC1)c1ccc2ccccc2c1 returned Vif-APOBEC3G blk 1%.
`COc1ccc(CC(=O)NNC2=Nc3cccc4cccc2c34)cc1OC` gave Vif-APOBEC3G blk -20%, MCF10A rerep 4%, Vif-APOBEC3F blk inconclusive, SW480 rereplic inconclusive, Giardia kill 1 and IL-1B inflam inh 5.
Screening CCOC(=O)c1sc(-c2ccc(OC)cc2)cc1N returned Vif-APOBEC3G blk -12%, MCF10A rerep inconclusive, Vif-APOBEC3F blk -8%, SW480 rereplic 18%, Giardia kill 19 and IL-1B inflam inh inconclusive.
COC(=O)C1=CN(Cc2ccc(C)cc2)C=C(C(=O)OC)C1c1ccc(F)c(F)c1 was read as Vif-APOBEC3G blk 0%, MCF10A rerep 23µM*, Vif-APOBEC3F blk -6%, SW480 rereplic 4.6µM*, Giardia kill -1 and IL-1B inflam inh -27.
For CCN(C(=O)Cn1c(=O)n(Cc2ccc3c(c2)OCO3)c(=O)c2ccc(C(=O)NC3CCCCC3)cc21)c1cccc(C)c1 the results were Vif-APOBEC3G blk -1% and Vif-APOBEC3F blk 8%.
O=C(Nc1cccnc1)c1cccc(S(=O)(=O)Nc2ccccc2F)c1 was read as Vif-APOBEC3G blk -4%, MCF10A rerep -2%, Vif-APOBEC3F blk -7%, SW480 rereplic -8%, Giardia kill -19 and IL-1B inflam inh 1.
`COc1ccc(-c2cc(C(F)(F)F)nc(NCCc3ccccc3)n2)cc1` gave Vif-APOBEC3G blk -2% and Vif-APOBEC3F blk 0%.
For C(C#CCCCCCCCCC[n+]1ccccc1)#CCCCCCCCCC[n+]1ccccc1 the results were Vif-APOBEC3G blk 3%, MCF10A rerep inconclusive, Vif-APOBEC3F blk -8%, SW480 rereplic inconclusive, Giardia kill -3 and IL-1B inflam inh -95*.
Fc1ccc(F)c(C2=NNC(=Nc3ccccc3F)SC2)c1 was read as Vif-APOBEC3G blk -16%, MCF10A rerep 21µM*, Vif-APOBEC3F blk -4%, SW480 rereplic inconclusive, Giardia kill 7 and IL-1B inflam inh -8.
For COC(=O)c1ccc(Nc2nnc(-c3ccc(C)c(S(=O)(=O)N4CCN(C)CC4)c3)c3ccccc23)cc1 the results were Vif-APOBEC3G blk -8% and Vif-APOBEC3F blk -5%.
`CC[n+]1c(/C=C/c2ccc(OC)c(OC)c2)ccc2ccccc21` gave Vif-APOBEC3G blk -1%, MCF10A rerep 18%, Vif-APOBEC3F blk 1%, SW480 rereplic -2%, Giardia kill 8 and IL-1B inflam inh 16.
O=C(C[n+]1ccc2ccccc2c1)c1ccc(O)c(O)c1 was read as Vif-APOBEC3G blk -2%.
For O=C(NCC(=O)N1CCN(C(c2ccccc2)c2ccccc2)CC1)c1ccccc1F the results were Vif-APOBEC3G blk -23%, MCF10A rerep 8%, Vif-APOBEC3F blk 11%, SW480 rereplic -2%, Giardia kill -10 and IL-1B inflam inh -52*.
